Several values for one entry are separate records, joined by “and”; a condition that tells them apart may be missing. Identical values can stand only once. Inconclusive results are not listed. Activity calls are given as the source filed them. Unless noted, the call rests on the fitted dose curve.
Key:
[1] = Cell Viability - LYMP2-014 (AID 983; active means well fitted cell-killing curve with a large enough effect;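 further: series mostly up to about 92 µM; cells exposed to compound for 24 h at 37 °C; plate controls were DMSO only for no effect and 92 µM tetraoctylammonium bromide for full effect; nearly all actives have a fitted effect of over 50% in size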)
Method in brief: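 Cells are plated at 2500/well and left 5 hr at 37 C. Compounds are added across a concentration range and incubated 24 hr at 37 C in complete medium. CellTiter-Glo is added, and luminescence is read after 30 min at room temperature.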

[2] = Cell Viability - LYMP2-016 (AID 984; active means well fitted cell-killing curve with a large enough effect;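 further: cells exposed to compound for 24 hours at 37 °C; on the % scale 0 is the no-effect control and ±100 the full control effect; nearly all actives have a fitted effect of over 55% in size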)
Method in brief: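 Acute toxicity in a Coriell human lymphoblastoid line is scored as loss of intracellular ATP over 24 h of treatment in complete medium. CellTiter-Glo signal is fitted across concentrations with the Hill equation to give AC50.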

[3] = Cell Viability - LYMP2-018 (AID 985; active means well fitted cell-killing curve with a large enough effect;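 further: compound exposure lasted 24 hr at 37 °C; plate controls were DMSO only for no effect and tetraoctylammonium bromide at 92 µM for full effect; nearly all actives have a fitted effect of over 50% in size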)
Method in brief: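 Seed 2500 lymphoblastoid cells per well, incubate 5 hr at 37 C, add compound and incubate 24 hr at 37 C, add CellTiter-Glo, wait 30 min at room temperature, then read luminescence.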

[4] = Cell Viability - LYMP2-020 (AID 986; active means well fitted cell-killing curve with a large enough effect;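 further: series mostly up to about 92 µM; cells exposed to compound for 24 h at 37 °C; plate controls were DMSO only for no effect and tetraoctylammonium bromide at 92 µM for full effect; nearly all actives have a fitted effect of over 55% in size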)
Method in brief: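 Seed 2500 cells per well and incubate 5 hr at 37 C. Add compounds at a concentration series and incubate 24 hr at 37 C. Add CellTiter-Glo, wait 30 min at RT, read luminescence, and fit a Hill curve for AC50.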

[5] = Cell Viability - LYMP2-022 (AID 987; active means well fitted cell-killing curve with a large enough effect;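 further: 0% = DMSO alone and full effect = tetraoctylammonium bromide at 92 µM; nearly all actives have a fitted effect of over 55% in size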)
Method in brief: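 Cells were seeded at 2500 per well, rested 5 hr at 37 C, and treated with titrated compounds for 24 hr at 37 C. Cellular ATP was then quantified by luciferase luminescence, and AC50 values were derived from Hill-modelled concentration-response curves.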

[6] = Cell Viability - LYMP2-024 (AID 988; active means well fitted cell-killing curve with a large enough effect;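 further: plate controls were DMSO only for no effect and 92 µM tetraoctylammonium bromide for full effect; nearly all actives have a fitted effect of over 60% in size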)
Method in brief: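 qHTS cytotoxicity, human lymphoblastoid line, complete medium; 24 h cpd treatment, 37 C; CellTiter-Glo ATP luminescence readout; tetraoctylammonium bromide positive control; AC50 via Hill fit.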

[7] = Cell Viability - LYMP2-026 (AID 989; active means well fitted cell-killing curve with a large enough effect;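 further: cells exposed to compound for 24 h at 37 °C; on the % scale 0 is the no-effect control and ±100 the full control effect; nearly all actives have a fitted effect of over 50% in size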)
Method in brief: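 Cells are seeded at 2500 per well and held 5 hr at 37 C. Compounds are added in concentration series for 24 hr, then CellTiter-Glo reagent is applied and luminescence read.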

[8] = Cell Viability - LYMP1-002 - Assay at 24 hr (AID 993; active means well fitted cell-killing curve with a large enough effect; further: on the % scale 0 is the no-effect control and ±100 the full control effect)
Method in brief: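 Acute toxicity is measured as concentration-dependent loss of cellular ATP in a human lymphoblastoid line (Coriell LYMP1-002) after 24 h treatment in complete medium. ATP is quantified by luciferase luminescence and AC50 derived by Hill modelling.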

[9] = Cell Viability - LYMP1-002 - Assay at 40 hr (AID 994; active means well fitted cell-killing curve with a large enough effect;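 further: 0% = DMSO only and full inhibition = 92 µM tetraoctylammonium bromide; nearly all actives have a fitted effect of over 60% in size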)
Method in brief: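 Cells are plated at 2500 per well and rested 5 hr at 37 C. Compounds are added and incubated 40 hr at 37 C. CellTiter-Glo reagent is added for 30 min at room temperature before luminescence is read.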

[10] = qHTS Assay for Identification of Small Molecule Inducers of Hypoxia Response (AID 2120; active means well fitted curve in the direction sought with a large enough effect in the signal ratio, with a control signal flat, not every such curve was filed as active; the % refers to the signal ratio; further: 0% is about no effect)
Method in brief: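 Cell-based qHTS for reporter induction: hypoxia response element controlled beta-lactamase in ME-180 cells. Compounds incubated 17 h at 37 degrees C; activity from blue/green (460/530 nm) ratio, inducers ranked by AC50.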

[11] = target: Estrogen receptor (Homo sapiens) (UniProt P03372); assay: qHTS assay for small molecule antagonists of estrogen receptor alpha signaling (AID 588513; active means well fitted curve in the direction sought with a large enough effect in the signal ratio, with a control signal flat, not every such curve was filed as active; the % refers to the signal ratio; further: on the % scale 0 is the no-effect control and ±100 the full control effect)
Chain of Estrogen receptor (Homo sapiens) (P03372 whole entry, looked up): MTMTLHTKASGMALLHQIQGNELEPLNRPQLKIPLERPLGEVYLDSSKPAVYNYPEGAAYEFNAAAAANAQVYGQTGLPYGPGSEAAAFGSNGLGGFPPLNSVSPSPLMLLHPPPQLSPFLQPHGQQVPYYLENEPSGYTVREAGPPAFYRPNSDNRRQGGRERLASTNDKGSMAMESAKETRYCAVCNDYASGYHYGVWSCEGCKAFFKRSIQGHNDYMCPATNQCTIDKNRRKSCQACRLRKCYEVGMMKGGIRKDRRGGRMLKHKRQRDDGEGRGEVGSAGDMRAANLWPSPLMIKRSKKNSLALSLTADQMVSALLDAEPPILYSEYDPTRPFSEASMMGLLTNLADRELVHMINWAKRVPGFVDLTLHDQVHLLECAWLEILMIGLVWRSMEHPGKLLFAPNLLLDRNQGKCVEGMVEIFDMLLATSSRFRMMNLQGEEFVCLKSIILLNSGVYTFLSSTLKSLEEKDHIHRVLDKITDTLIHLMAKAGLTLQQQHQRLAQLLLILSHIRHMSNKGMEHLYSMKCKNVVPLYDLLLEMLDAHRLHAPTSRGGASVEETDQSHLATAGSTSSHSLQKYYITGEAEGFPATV
Method in brief: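 Cells were plated at 5000/well and incubated 4 h at 37 C. Compounds were added as 1:2 dilution series, duplicates. 17-beta-estradiol (0.5nM final) was added for 18 h before CCF4 detection.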

[12] = target: Estrogen receptor (Homo sapiens) (UniProt P03372); assay: qHTS assay for small molecule agonists of estrogen receptor alpha signaling (AID 588514);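 further: 0% = vehicle only and 100% = reference agonist; nearly all actives have a fitted effect of over 70% in size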
Method in brief: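 Efficacy is expressed against 20 nM 17-beta-estradiol (100%) and DMSO basal (0%); EC50 from Hill equation. Assay: beta-lactamase reporter in ER-alpha-UAS-bla HEK 293 cells, 18 h compound incubation, CCF4 detection.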

[13] = target: Glucocorticoid receptor (Homo sapiens) (UniProt P04150); assay: qHTS assay for small molecule agonists of glucocorticoid receptor signaling (AID 588532; active means well fitted curve in the direction sought with a large enough effect in the signal ratio, with a control signal flat; the % refers to the signal ratio;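 further: 100% = dexamethasone at 0.1 µM and 0% = DMSO only wells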); settings: HeLa MMTV-bla, beta-lactamase ratio, agonist, 18 h; stronger effect = higher value; percent of dexamethasone control, DMSO zero
Chain of Glucocorticoid receptor (Homo sapiens) (P04150 whole entry, looked up): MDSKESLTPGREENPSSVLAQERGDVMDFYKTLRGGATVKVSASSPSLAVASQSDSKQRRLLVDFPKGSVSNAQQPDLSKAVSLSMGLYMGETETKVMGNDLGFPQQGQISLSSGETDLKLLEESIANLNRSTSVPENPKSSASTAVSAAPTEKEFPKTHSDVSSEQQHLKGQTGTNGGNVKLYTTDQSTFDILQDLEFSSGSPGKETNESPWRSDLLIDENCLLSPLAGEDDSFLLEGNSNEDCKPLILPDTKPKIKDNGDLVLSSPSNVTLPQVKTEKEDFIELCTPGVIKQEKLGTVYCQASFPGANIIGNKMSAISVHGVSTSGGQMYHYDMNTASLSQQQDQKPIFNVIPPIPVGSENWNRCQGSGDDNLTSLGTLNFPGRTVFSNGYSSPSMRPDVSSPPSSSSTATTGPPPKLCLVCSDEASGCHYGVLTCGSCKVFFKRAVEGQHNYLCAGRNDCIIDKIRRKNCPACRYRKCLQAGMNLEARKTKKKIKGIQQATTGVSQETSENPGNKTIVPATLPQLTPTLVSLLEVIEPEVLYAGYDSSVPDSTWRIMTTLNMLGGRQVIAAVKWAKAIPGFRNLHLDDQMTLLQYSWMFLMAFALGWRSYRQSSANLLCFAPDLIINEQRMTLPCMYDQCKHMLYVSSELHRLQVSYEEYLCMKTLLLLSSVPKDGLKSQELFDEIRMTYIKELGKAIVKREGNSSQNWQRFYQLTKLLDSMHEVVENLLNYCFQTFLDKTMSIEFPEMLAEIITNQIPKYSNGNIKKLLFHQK
Method in brief: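 Titration series, up to 92 uM, applied to GRE-bla HeLa cells for 18 h at 37 C. Detection by CCF4 FRET substrate after 2 h at RT.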

[14] = target: Glucocorticoid receptor (Homo sapiens) (UniProt P04150); assay: qHTS assay for small molecule antagonists of glucocorticoid receptor signaling (AID 588533; active means well fitted inhibition curve with a large enough effect in the signal ratio, with a control signal flat, not every such curve was filed as active; the % refers to the signal ratio;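 further: cells stimulated with 2 nM dexamethasone as agonist; on the % scale 0 is the no-effect control and ±100 the full control effect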)
Method in brief: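 Antagonist-mode qHTS: compound titrations added to GRE-bla HeLa cells, then dexamethasone 2 nM final; 18 h, 37 C. CCF4 FRET fluorescence normalized to dexamethasone and DMSO; IC50 from Hill fit.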

[15] = target: Peroxisome proliferator-activated receptor delta (Homo sapiens) (UniProt Q03181); assay: qHTS assay for small molecule agonists of peroxisome proliferator-activated receptor delta signaling (AID 588534);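 further: 0% = DMSO basal wells and 100% = positive control agonist at 10 µM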
Chain of Peroxisome proliferator-activated receptor delta (Homo sapiens) (Q03181 whole entry, looked up): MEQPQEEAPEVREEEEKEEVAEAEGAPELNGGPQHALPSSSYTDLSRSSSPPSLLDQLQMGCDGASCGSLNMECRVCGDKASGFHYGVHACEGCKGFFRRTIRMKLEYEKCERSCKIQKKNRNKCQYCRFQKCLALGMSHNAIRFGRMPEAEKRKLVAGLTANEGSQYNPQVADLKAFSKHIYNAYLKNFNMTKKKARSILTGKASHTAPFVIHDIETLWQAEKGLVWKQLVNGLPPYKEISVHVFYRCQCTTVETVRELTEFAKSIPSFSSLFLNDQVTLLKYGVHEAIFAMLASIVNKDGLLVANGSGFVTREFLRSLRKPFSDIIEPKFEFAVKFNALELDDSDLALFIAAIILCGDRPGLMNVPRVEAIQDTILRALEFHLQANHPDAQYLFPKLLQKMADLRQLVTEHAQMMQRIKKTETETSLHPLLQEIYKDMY
Method in brief: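 Agonist-mode qHTS; reporter cells, 5 hrs 37 C pre-incubation; compound titration, 18 hrs 37 C; CCF4 dye, 2 hrs RT; fluorescence read. EC50/efficacy via Hill fit.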

[16] = qHTS assay for small molecule antagonists of peroxisome proliferator-activated receptor delta signaling (AID 588535; active means well fitted inhibition curve with a large enough effect in the signal ratio, with a control signal flat, not every such curve was filed as active; the % refers to the signal ratio;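 on max response: cells co-treated with a PPAR-delta agonist as stimulator during compound exposure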); settings: HEK293T PPARd-UAS-bla, beta-lactamase FRET ratio, 18 h; 460 nm channel
Method in brief: (§1)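 Inhibition of PPAR-delta response element-driven beta-lactamase expression is measured in HEK293T cells exposed to a compound titration series for 18 hrs at 37 C. Half-maximal inhibition comes from Hill equation fitting.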

[17] = target: Peroxisome proliferator-activated receptor delta (Homo sapiens) (UniProt Q03181); assay: as above
Method in brief: as §1

[18] = target: Peroxisome proliferator-activated receptor gamma (Homo sapiens) (UniProt P37231); assay: qHTS assay for small molecule agonists of peroxisome proliferator-activated receptor gamma signaling (AID 588536; active means well fitted curve in the direction sought with a large enough effect in the signal ratio, with a control signal flat, not every such curve was filed as active; the % refers to the signal ratio;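 further: 0% = DMSO basal wells and 100% = rosiglitazone at 2 µM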)
Chain of Peroxisome proliferator-activated receptor gamma (Homo sapiens) (P37231 whole entry, looked up): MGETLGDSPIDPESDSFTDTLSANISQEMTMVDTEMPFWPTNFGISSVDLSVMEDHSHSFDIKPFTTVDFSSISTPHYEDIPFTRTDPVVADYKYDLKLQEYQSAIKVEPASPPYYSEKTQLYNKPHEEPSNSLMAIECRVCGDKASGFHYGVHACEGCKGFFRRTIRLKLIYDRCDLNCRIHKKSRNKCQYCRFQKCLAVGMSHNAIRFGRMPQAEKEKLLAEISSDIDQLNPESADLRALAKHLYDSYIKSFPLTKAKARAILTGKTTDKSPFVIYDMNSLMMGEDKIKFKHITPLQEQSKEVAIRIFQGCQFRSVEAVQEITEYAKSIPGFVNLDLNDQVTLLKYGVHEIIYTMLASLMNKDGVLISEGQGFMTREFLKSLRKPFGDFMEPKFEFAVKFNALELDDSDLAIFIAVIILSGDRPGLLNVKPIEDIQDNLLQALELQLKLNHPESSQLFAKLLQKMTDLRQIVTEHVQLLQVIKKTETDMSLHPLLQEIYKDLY
Method in brief: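 Beta-lactamase reporter read-out: CCF4 fluorescence (ex 405, em 460/530 nm) after 2 h at RT. HEK293 GeneBLAzer cells were treated for 16 h at 37 C. Hill fits gave EC50 and efficacy versus 2 uM rosiglitazone (100%) and DMSO (0%).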

[19] = target: Peroxisome proliferator-activated receptor gamma (Homo sapiens) (UniProt P37231); assay: qHTS assay for small molecule antagonists of peroxisome proliferator-activated receptor gamma signaling (AID 588537; active means well fitted inhibition curve with a large enough effect in the signal ratio, with a control signal flat, not every such curve was filed as active; the % refers to the signal ratio;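 further: reporter cells co-stimulated with 50 nM rosiglitazone agonist during compound treatment; % of control where 0% means no effect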)
Method in brief: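 Compounds are tested as concentration series for inhibition of rosiglitazone-driven (50 nM) reporter expression in GeneBLAzer PPAR-gamma-UAS-bla HEK293 cells. After 16 h at 37 C, CCF4 substrate is added for 2 h at room temperature and blue/green fluorescence is measured.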

[20] = target: Vitamin D3 receptor (Homo sapiens) (UniProt P11473); assay: qHTS assay for small molecule antagonists of vitamin D receptor signaling (AID 588541);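 further: receptor activated by calcitriol during compound treatment; series mostly up to about 77 µM; on the % scale 0 is the no-effect control and ±100 the full control effect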
Chain of Vitamin D3 receptor (Homo sapiens) (P11473 whole entry, looked up): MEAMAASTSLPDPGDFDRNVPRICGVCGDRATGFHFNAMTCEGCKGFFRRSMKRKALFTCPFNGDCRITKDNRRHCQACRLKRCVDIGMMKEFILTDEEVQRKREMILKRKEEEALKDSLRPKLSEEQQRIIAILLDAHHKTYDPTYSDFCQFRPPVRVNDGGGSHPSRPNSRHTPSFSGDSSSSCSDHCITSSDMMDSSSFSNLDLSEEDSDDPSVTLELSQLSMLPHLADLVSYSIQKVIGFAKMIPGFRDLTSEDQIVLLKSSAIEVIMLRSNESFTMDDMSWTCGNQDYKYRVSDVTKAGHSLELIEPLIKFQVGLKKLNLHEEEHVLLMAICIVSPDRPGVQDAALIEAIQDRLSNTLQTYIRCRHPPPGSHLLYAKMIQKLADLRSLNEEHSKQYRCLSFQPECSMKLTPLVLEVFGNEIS
Method in brief: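 VDR-UAS-bla HEK293T cells (2000/well, 2% charcoal-stripped FBS) were treated with titrated compounds plus 1-alpha,25-dihydroxyvitamin D3 (50 nM or 3 nM final) for 16 h at 37 C. CCF4 beta-lactamase fluorescence was read; Hill fits gave IC50.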

[21] = target: Vitamin D3 receptor (Homo sapiens) (UniProt P11473); assay: qHTS assay for small molecule agonists of vitamin D receptor signaling (AID 588543);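 further: 0% = DMSO basal and 100% = reference agonist control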
Method in brief: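 qHTS in agonist mode: compound titrations stimulate a VDR-driven β-lactamase reporter in HEK293T cells over 16 h at 37 °C. Response normalized to 50 nM 1α,25-dihydroxyvitamin D3 = 100%, DMSO = 0%; Hill fitting gives EC50 and maximal response.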

[22] = qHTS assay for small molecule agonists of retinoid X receptor alpha signaling (AID 588544); settings: HEK293T RXRa-UAS-bla, beta-lactamase reporter, 18 h; 530 nm emission;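 on activation: 0% = DMSO basal wells and 100% = reference agonist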
[23] = target: Retinoic acid receptor RXR-alpha (Homo sapiens) (UniProt P19793); assay: as above
Chain of Retinoic acid receptor RXR-alpha (Homo sapiens) (P19793 whole entry, looked up): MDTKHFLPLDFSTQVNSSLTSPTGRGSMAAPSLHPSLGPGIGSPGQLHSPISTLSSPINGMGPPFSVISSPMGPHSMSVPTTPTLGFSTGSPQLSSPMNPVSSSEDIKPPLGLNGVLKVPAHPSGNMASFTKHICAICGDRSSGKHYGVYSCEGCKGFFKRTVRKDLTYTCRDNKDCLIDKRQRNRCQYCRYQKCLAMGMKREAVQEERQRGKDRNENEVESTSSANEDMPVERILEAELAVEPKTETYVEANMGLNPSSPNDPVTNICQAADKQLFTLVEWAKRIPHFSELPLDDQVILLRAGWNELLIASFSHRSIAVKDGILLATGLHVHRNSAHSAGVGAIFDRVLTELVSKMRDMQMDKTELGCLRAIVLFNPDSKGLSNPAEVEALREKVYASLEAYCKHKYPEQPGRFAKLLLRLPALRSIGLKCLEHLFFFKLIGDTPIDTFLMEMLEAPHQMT

[24] = target: Thyroid hormone receptor beta (Homo sapiens) (UniProt P10828); assay: qHTS assay for small molecule agonists of thyroid hormone receptor beta signaling (AID 588545);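 further: 0% = DMSO only and 100% = 10 nM T3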
Chain of Thyroid hormone receptor beta (Homo sapiens) (P10828 whole entry, looked up): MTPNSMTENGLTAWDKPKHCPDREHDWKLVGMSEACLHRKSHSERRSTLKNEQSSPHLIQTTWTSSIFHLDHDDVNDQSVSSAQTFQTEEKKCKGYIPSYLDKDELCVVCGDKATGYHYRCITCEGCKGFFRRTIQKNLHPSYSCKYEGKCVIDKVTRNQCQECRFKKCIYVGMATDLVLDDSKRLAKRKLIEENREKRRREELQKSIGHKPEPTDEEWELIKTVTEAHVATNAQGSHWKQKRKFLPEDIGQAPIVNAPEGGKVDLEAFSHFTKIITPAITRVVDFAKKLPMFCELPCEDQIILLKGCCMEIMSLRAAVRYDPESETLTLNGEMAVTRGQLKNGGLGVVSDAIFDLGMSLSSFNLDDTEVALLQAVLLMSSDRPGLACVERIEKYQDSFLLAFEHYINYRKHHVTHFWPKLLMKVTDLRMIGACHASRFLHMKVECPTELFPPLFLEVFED
Method in brief: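 Efficacy and EC50 values derive from Hill fits of qHTS titration data, normalized to 10 nM T3 and DMSO-only wells. HEK 293 reporter cells were stimulated for 18 hrs at 37 C, with beta-lactamase activity measured by CCF4 fluorescence.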

[25] = qHTS assay for small molecule antagonists of retinoid X receptor alpha signaling (AID 588546; active means well fitted inhibition curve with a large enough effect in the signal ratio, with a control signal flat, not every such curve was filed as active; the % refers to the signal ratio); settings: HEK293T RXRa-UAS-bla, beta-lactamase ratio, antagonist mode; measured here: W530 green channel, cytotoxicity proxy
Method in brief: (§2)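 Beta-lactamase reporter inhibition, read as CCF4 fluorescence ratio (ex 405, em 460/530 nm) after 2 h at RT. HEK293T UAS-bla cells, 2500/well, were stimulated with 9-cis-RA at 500 or 100 nM final alongside test compound for 18 h at 37 C.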

[26] = target: Retinoic acid receptor RXR-alpha (Homo sapiens) (UniProt P19793); assay: as above; settings: HEK293T RXRa-UAS-bla, beta-lactamase ratio, antagonist mode
Method in brief: as §2

Cc1ccccc1O
inactive: outcome [1] | outcome [2] | outcome [3] | outcome [4] | outcome [5] | outcome [6] | outcome [7] | outcome [8] | Potency [9] | outcome [10] | Potency [11] | Potency [12] | activation [13] 1.9% and -0.638% | Potency [14] | Potency [15] | outcome [17] | outcome [18] | Potency [19] | outcome [20] | Potency [21] | outcome [23] | Potency [24] | max response [26] -5.98% and 4.44%
-8.36% and -9.93%: max response [25]
-16.4% and 2.5%: max response [22]
12.8% and 44.7%: max response [16]

— PubChem BioAssay (NCATS)
